Assay outcomes: PubChem, National Center for Advancing Translational Sciences (NCATS)
HEK293 viab: counter-screen for SNCA expression inhibitors: cell viability; hit rate 0.12% among 150,000; HEK-293-SNCA-luc viability, GF-AFC fluorescence, 24 h; Potency, µM (doses to about 57.1 µM), for the others: at the top dose activity change, negative = cytotoxicity, actives largely listed as cytotoxic;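 further: potency means the concentration at half of the fitted maximal effect; 0% = DMSO-treated cells and -100% = medium-only wells without cells; nearly all actives have a fitted effect of over 30% in size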
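HEK-293-SNCA-luc cells (1500/well) plated 24 h, then exposed 24 h to a dilution series; GF-AFC added 30 min at 37C, fluorescence 405/540 nm; normalised to medium-only and DMSO wells, Hill fit.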
IP6K1 inhibitor: blocks human inositol hexakisphosphate kinase 1; IP6K1 kinase, ADP-Glo luminescence, 2 h; hits give low values; activity change, % (series mostly up to about 58 µM); hit rate 0.81% among 140,000; AID 1645851; in the data active means activity change below about -25%; further: on the % scale 0 is the no-effect control and ±100 the full control effect
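ADP-Glo luminescence measures ADP made by human IP6K1 during a 2 h RT reaction with ATP/IP6 (mix at 1.3 mM/130 uM); top library doses 57.5 and 19.1 uM final.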
SNCA expr inhib: reduces expression of the alpha-synuclein gene; Potency, µM (highest dose often 57.2 µM), for inactives: top-dose activity change, negative = inhibition, actives largely listed as inhibitors; HEK-293 SNCA-luciferase knock-in, luminescence, 24 h; hit rate 0.17% among 140,000; AID 1671194;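 further: potency means the concentration at half of the fitted maximal effect; plate controls were DMSO cells for no effect and cell-free wells for full effect; nearly all actives have a fitted effect of over 45% in size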
KDM5B inh: inhibitors of human KDM5B histone demethylase | KDM5B demethylase, FDH-coupled NADH fluorescence (FDH is formaldehyde dehydrogenase) | Potency, µM (titrated, usually from 57.7 µM), most hits filed as inhibitors | hit rate 2.6% among 220,000; further: potency means the concentration at half of the fitted maximal effect; 0% is about no effect; nearly all actives have a fitted effect of over 70% in size
Target sequence (Q9UGL1 whole entry, looked up): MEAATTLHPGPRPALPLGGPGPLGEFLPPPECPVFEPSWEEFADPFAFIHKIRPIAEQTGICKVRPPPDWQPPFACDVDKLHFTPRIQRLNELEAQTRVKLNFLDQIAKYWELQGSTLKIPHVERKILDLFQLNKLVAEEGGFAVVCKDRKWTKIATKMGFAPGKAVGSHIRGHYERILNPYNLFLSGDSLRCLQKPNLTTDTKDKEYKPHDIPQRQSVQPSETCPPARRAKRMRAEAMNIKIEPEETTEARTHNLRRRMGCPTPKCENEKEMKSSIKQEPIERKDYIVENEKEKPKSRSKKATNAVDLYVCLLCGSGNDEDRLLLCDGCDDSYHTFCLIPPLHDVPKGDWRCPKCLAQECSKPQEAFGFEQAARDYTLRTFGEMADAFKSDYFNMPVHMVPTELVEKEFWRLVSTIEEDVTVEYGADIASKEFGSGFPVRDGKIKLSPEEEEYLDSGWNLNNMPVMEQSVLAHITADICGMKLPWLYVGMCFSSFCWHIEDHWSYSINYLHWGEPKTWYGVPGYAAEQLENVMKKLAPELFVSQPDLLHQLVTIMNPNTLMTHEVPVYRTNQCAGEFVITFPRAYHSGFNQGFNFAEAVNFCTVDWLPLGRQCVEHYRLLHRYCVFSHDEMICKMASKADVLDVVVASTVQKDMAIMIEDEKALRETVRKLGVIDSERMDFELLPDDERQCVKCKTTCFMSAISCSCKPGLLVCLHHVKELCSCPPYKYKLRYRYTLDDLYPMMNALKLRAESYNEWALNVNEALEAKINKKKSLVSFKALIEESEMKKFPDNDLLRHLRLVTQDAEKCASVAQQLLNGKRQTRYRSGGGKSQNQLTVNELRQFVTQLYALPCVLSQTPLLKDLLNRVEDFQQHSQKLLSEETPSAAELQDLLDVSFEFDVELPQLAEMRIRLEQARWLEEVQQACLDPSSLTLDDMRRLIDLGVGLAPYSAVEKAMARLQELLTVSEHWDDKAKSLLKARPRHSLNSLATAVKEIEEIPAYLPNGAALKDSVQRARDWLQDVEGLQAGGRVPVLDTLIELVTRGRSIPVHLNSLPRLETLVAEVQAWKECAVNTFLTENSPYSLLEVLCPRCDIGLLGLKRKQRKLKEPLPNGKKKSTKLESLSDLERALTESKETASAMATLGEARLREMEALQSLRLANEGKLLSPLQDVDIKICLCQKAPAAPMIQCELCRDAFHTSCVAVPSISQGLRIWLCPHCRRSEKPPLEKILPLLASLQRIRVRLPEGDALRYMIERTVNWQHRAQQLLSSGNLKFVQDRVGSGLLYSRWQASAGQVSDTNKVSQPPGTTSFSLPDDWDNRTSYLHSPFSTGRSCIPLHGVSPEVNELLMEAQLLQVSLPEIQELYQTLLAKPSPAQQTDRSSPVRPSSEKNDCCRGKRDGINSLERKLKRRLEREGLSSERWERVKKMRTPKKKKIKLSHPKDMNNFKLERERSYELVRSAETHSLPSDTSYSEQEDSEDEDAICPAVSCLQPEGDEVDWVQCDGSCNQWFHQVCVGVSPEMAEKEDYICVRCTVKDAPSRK
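Coupled FDH/NAD⁺ fluorescence readout. KDM5BΔAP 200 nM final; compound titration, 10 min RT preincubation; substrate mix 12.5 µM H3K4me3, 25 µM 2-OG, 50 µM Fe(II), 100 µM ascorbate, 0.25 mM NAD⁺, 0.25 U/mL FDH; ΔRFU over 30 min.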
The depositor's hits bear a star; i = inactive; ? = inconclusive; / = not tested or not shown; ! = not confirmed by another sample; [ ] = remark or other dose. This is a sample that favours compounds with a hit; in the whole collection about 2.9% have one here. Unless noted, the call rests on the fitted dose curve; in most records, active means well fitted curve in the direction sought with a large enough effect; inconclusive means small, poorly fitted or top-dose-only effect, or another doubt; inactive means no such curve, though single readings can be large; an effect the other way counts as inactive or inconclusive.

SMILES	HEK293 viab	IP6K1 inhibitor	SNCA expr inhib	KDM5B inh
COc1ccc(-c2ccc3nnc(CNC(=O)c4ccccc4F)n3n2)cc1	-4%	-4	11%	28µM*
COc1ccc(-c2cc3c(=O)n(CCNC(=O)c4ccoc4)ccn3n2)cc1	-13%	0	6%	20µM*
O=C(NC1CCN(c2ccc3nnc(C4CC4)n3n2)C1)c1ccc(Cl)cc1 (stereo not drawn)	/	13	/	/
O=C(Cc1ccccc1Cl)N[C@@H]1CN(c2ncccn2)C[C@H]1CO	4%	0	2%	?
Cc1cc(NC(=O)COC(=O)C2(c3ccccc3F)CCCC2)no1	/	/	/	i
COc1ccc(-c2cc(C(=O)NCc3cc(C)on3)c3c(c2)N(C)CCO3)cc1OC	-12%[87.6 µM]	-22	10%[87.6 µM]	35µM*
N[C@@H](CO)c1nc(C2CCOCC2)nn1-c1ccccc1F	0%	4	16%	25µM*
O=C(Cc1ccccc1Cl)NCc1nnc2ccc(-c3ccccc3)nn12	-5%	14	-29%	11µM*
CCOc1ccc(-n2nc3ccc(NC(=O)Cc4ccccc4)cc3n2)cc1	28µM*	-6	28µM*	?
Cc1cccc(-c2cnc3n[nH]c(-c4ccccc4)c3n2)c1	?	4	?	35µM*
Cc1nc(CN2Cc3nc(Nc4ccc(C(F)(F)F)cc4)ccc3OCC2=O)cs1	?	-6	-34%[87.6 µM]	35µM*
COc1cccc2nc(-c3cccs3)nc(NN3C(=O)C=C(C)C3=O)c12	30µM*!	-19	?	/
CN(c1ccccc1)c1ccc2c(n1)CN(Cc1ccccc1)C(=O)CO2	1%[87.6 µM]	-5	6%[87.6 µM]	35µM*
c1csc(-c2nc3nccc(-c4ccsc4)n3n2)c1	8%	8	11%	?
Cn1c2c(c3cc(F)ccc31)CN(C(=O)Nc1cccc(Cl)c1)CC2	-3%	-2	0%	32µM*
CSc1ccc(-c2cccc(CN3CCC(NC(=O)c4ccc(Cl)nc4)CC3)c2)cc1	/	-7	/	/
c1ccc(CCNc2ncncc2-c2nc(-c3ccccc3)no2)cc1	3%	-6	1%	35µM*
O=C(Nc1cccc(F)c1)Nc1ccnn1C1CCN(C(=O)CCN2CCCO2)CC1	/	/	/	i
Nc1ncccc1CN1CC(COc2ccccc2)C2(C1)CN(c1ccccc1)C2 (stereo not drawn)	-17%[87.6 µM]	-13	?	?
CCN(CC)S(=O)(=O)c1ccc(NC(=O)CN(c2ccccc2)S(C)(=O)=O)cc1	/	/	/	i
CC1(C(=O)Nc2ccccc2)CN(Cc2ccccc2)Cc2ccc(N3CCOCC3)nc21 (stereo not drawn)	-25%	12	?	13µM*
COc1ccc(NC(=O)N2CCCC3(C2)Nc2cccnc2NC3=NC2CCCC2)c(C)c1 (stereo not drawn)	-16%	0	-14%	25µM*
C[C@@H]1CN(c2nc(-c3ccccc3)no2)CC[C@@]1(O)C1CCC1	-11%	-11	14µM*	i
CCN(C(=O)Cn1cccc1-c1nc(-c2ccc(OC)c(F)c2)no1)c1cccc(C)c1	-25%	10	103%	28µM*
CCn1ncc(N2CCC(NC(=O)c3cccc(OC)c3OC)CC2)cc1=O	-2%	2	19%	i
SMILES	HEK293 viab	IP6K1 inhibitor	SNCA expr inhib	KDM5B inh
CC(C)c1nc2nccc(-c3ccsc3)n2n1	9%	-6	12%	25µM*
COc1nc2c(cc1CNC(=O)CC1CCCCC1)C(=O)N(C1CCCC1)C2	-2%	2	-10%	i
COCCNC(=O)C1(C)CN(Cc2ccccc2)Cc2ccc(NCC(C)C)nc21 (stereo not drawn)	?	6	?	?
O=C(Nc1ccc2c3c(cccc13)CC2)C(Cl)(Cl)Cl	/	/	/	i
CCNc1c(NC(=O)Nc2cccc(OC)c2)c(=O)oc2ccccc12	/	/	/	i
c1ccc(CN2CCNc3cnc(Nc4ccc(N5CCOCC5)cc4)cc3C2)cc1	?	-9	?	?
Cc1ccc(F)cc1-n1nc(-c2c(C)nc3scc(CC(=O)NCC(C)C)n3c2=O)cc1C	?	-10	-19%	28µM*
CCc1nn(CC(=O)NCCCc2ccccc2)c(=O)c2cc3ccccc3n12	4%	8	28µM*	i
Cc1nc2scc(CC(=O)NCCC(C)C)n2c(=O)c1-c1cc(C)n(-c2cc(F)ccc2F)n1	-19%	9	?	28µM*
COc1ccccc1-c1cc(C(=O)NCCc2ccc(Cl)cc2)nc2c1cnn2C	-1%	-5	23%	79µM*
Oc1ccccc1CN1CCNc2cc(Nc3cccnc3)ncc2C1	-14%[87.6 µM]	-22	15%[87.6 µM]	35µM*
O=C(c1ccc2nc(-c3ccc(F)cc3)cn2c1)N1C[C@@H]2CCCN[C@@H]2C1	5%	-7	19%	28µM*
Cc1ccc(-c2ncc(C(=O)N(C)Cc3nc(CC(C)C)no3)c(=O)[nH]2)cc1	-6%	-12	-7%	i
COc1ccc(-c2nc(C3CC3)nc3c2CN(C(=O)c2ccc(C(F)(F)F)cc2)CC3)cc1	10µM*	-11	?	?
CCOc1cc2c(cn1)NCCN(Cc1ccc3[nH]ccc3c1)C2	6%[87.6 µM]	-17	11%[87.6 µM]	28µM*
CC(C)CCN(CC(=O)Nc1cccc2ncccc12)C1CC1	/	/	/	i
COc1ccc(N2CCN(C(=O)c3nc(SC)ncc3Cl)CC2)cc1	-9%	4	3%	i
CNC(=O)N1CCC(C2CCN(C(=O)CCc3c(C)nn(C)c3C)C2)CC1 (stereo not drawn)	-7%	8	-19%	/
COc1cccc(-c2cc3c(=O)n(CCNC(=O)c4ccccc4F)ccn3n2)c1	-2%	-7	39%	?
O=C(c1ccc(C(F)(F)F)cc1)N1CCN(C(=O)c2nc3cccnc3n(C3CC3)c2=O)CC1	9%	21	25%	/
O=C(c1ccn(C(F)F)n1)N1CCc2nc(-c3ccc(Cl)cc3)[nH]c2C1	-11%	0	27%	i
COc1ncccc1-c1cnc2n[nH]c(-c3ccccc3)c2n1	-6%[87.6 µM]	17	-16%[87.6 µM]	35µM*
NC(=O)c1ccc(NC(=O)C[C@H]2NC(=O)c3ccccc3NC2=O)cc1	6%	14	8%	i
CCC(C)Nc1nc2c(c(=O)n(C)c(=O)n2C)n1C(C)C (stereo not drawn)	/	/	/	i
COC(=O)[C@@H]1Cc2nc[nH]c2CN1Cc1ccc(Cl)cc1	-1%[87.6 µM]	1	-14%[87.6 µM]	32µM*
Cc1noc(C)c1-c1cnc2[nH]cc(CC(N)=O)c2c1	-6%[87.6 µM]	-23	81%[87.6 µM]	32µM*
